Measured values reported in PubChem BioAssay (NCATS).
“And” between values parts separate entries of the source, which are not always exact repeats. Equal entries are not always repeated. Inconclusive results are not listed. The source made the active and inactive calls. Unless noted, calls come from the whole dose curve; as a rule, active = well fitted curve in the direction sought with a large enough effect; inconclusive = small, poorly fitted or top-dose-only effect, or another doubt; inactive = no such curve, though single readings can be large; an effect the other way counts as inactive or inconclusive.

How the values were obtained:
[1] = qHTS to identify inhibitors of the type 1 interferon - major histocompatibility complex class I in skeletal muscle: primary screen against the NCATS LOPAC collection (AID 1347405);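 note: human myoblasts with HiBiT tag on endogenous HLA-B stimulated by IFN-beta; lytic HiBiT luminescence reporting HLA-B protein level; % is set by controls: 0 for no effect and ±100 for the full control effect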
Procedure, shortened: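 First, engineered myoblasts carrying HLA-B-HiBiT were seeded in medium lacking dexamethasone with 4 ng/ml IFN-beta. After 1 hr, compounds were pinned in (top 46 uM final, 7 points). After 24 hrs at 37 C, luminescence was measured following 10 min lysis.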

[2] = qHTS to identify inhibitors of the type 1 interferon - major histocompatibility complex class I in skeletal muscle: primary screen against the NCATS Pharmaceutical Collection (AID 1347407);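 note: luminescence of HiBiT knocked into endogenous HLA-B as interferon-induced MHC class I level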; note: potency is the fitted concentration of half-maximal effect
Procedure, shortened: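 A qHTS format is used: 8-point, 1:5 compound series with 46 uM top final concentration, applied alongside 4 ng/ml IFN-beta to HLA-B*08:01-HiBiT knock-in myoblasts. Luminescence is measured after 24 h treatment.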

[3] = qHTS for inhibitors of adenylyl cyclases using a fission yeast platform: a pilot screen against the NCATS LOPAC library (AID 1347410);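 note: plate controls were DMSO vehicle for no effect and DPI positive control for full effect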
Procedure, shortened: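 Inhibition of GNAS-stimulated AC9 activity in S. pombe was inferred from derepression of a PKA-repressed fbp1-GFP reporter, measured as cytometric fluorescence after 18 h at 30C with compounds at up to 57 µM.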

[4] = target: Protein phosphatase 1D (Homo sapiens) (UniProt O15297); experiment: RapidFire Mass Spectrometry qHTS Assay for Modulators of WT P53-Induced Phosphatase 1 (WIP1) (AID 1347424);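 note: amount of dephosphorylated VEPPL-S-QETFS peptide product formed by WIP1; series mostly up to about 63 µM; plate controls were DMSO wells for no effect and GSK830371 inhibitor control at 10 µM for full effect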
Procedure, shortened: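 Mass-spectrometric measurement of dephosphorylated peptide after a 5 min room-temperature reaction of 10 nM WIP1 with 2 uM phosphopeptide, following 1 h compound preincubation in 30 mM MgCl2 buffer.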

[5] = target: Protein phosphatase 1D (Homo sapiens) (UniProt O15297); experiment: Rhodamine-PBP qHTS Assay for Modulators of WT P53-Induced Phosphatase 1 (WIP1) (AID 1347425); note: % of control where 0% means no effect
Procedure, shortened: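 Steps: enzyme with Rh-PBP sensor and compounds, room-temperature incubation of 1 hr, baseline read, addition of VEPPL-pS-QETFS (10 uM final), kinetic fluorescence reads at 525/598 nm. Activity equals final minus baseline signal.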

[6] = Primary qHTS for inhibitors of La Crosse Virus (LACV) - induced cell death in SH-SY5Y cells (AID 1508616);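 note: top concentration of the series differs between compounds; 0% = infected DMSO wells and 100% = uninfected DMSO wells; higher means more rescue of cells from virus-induced death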
Procedure, shortened: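 SH-SY5Y, 6000 cells/well; cpd via pin tool in DMSO; LACV 0.01 MOI; 6 d 37C 5% CO2; ATPLite, 5 min RT; luminescence normalized to ±virus DMSO controls.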

[7] = A High-Content qHTS Against Drug Library for the Identification of Small Molecules that Inhibit DYT1 Early Onset Primary Dystonia-Associated Cell Pathology (AID 1645839; calls by dose curve; note: series mostly up to about 46 µM)
Procedure, shortened: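 Induced EGFP-delE TorsinA cells are imaged after 48 h of compound treatment. Punctate fusion-protein distribution gives the %pathology value, while nuclei counts flag toxicity. Wild-type EGFP-hTOR1A cells define the normal pattern.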

[8] = Validation qHTS assay for inhibitors of Activation Induced Cytidine Deaminase (AID): UDG Counterscreen signal (AID 1347427); note: 0% is about no effect
Procedure, shortened: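 Fluorescence at 560 nm excitation, 665 nm emission reports UDG signal after 250 mM NaOH (2x) addition and 30 min. Enzymes (AID 1 uM, UDG 2 U/mL, at 4/3x) preincubated 10 min with compound, then 4 h with 4x 250 nM DJC20/DJC23 substrate at room temperature.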

[9] = target: Single-stranded DNA cytosine deaminase (Homo sapiens) (UniProt Q9GZX7); experiment: Validation qHTS assay for inhibitors of Activation Induced Cytidine Deaminase (AID): AID signal (AID 1347429); note: % is set by controls: 0 for no effect and ±100 for the full control effect
Procedure, shortened: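 Steps: dispense AID with UDG; pin-transfer compound up to 114 uM final; add DJC20/DJC23 substrate and hold 4 hr at room temperature; add NaOH, hold 30 min; read FRET signal (540/590 nm).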

[10] = target: Calcium and integrin-binding protein 1 (Homo sapiens) (UniProt Q99828); experiment: Validation qHTS for Identification of Calcium Integrin Binding protein 1 (CIB1) Competitor (AID 1508618); note: % is set by controls: 0 for no effect and ±100 for the full control effect
Procedure, shortened: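 In this qHTS validation, the LOPAC set (up to 114 uM) was tested for blocking CIB1 binding to a fluorescein-tagged alphaIIb peptide, with FP detection at 480/540 nm.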

[11] = target: Calcium and integrin-binding protein 1 (Homo sapiens) (UniProt Q99828); experiment: Primary qHTS for Identification of Calcium Integrin Binding Protein 1 (CIB1) Competitor (AID 1508620);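 note: GST tagged CIB1 binding a fluorescein labelled alphaIIb integrin peptide tracer; top concentration of the series differs between compounds; % is set by controls: 0 for no effect and ±100 for the full control effect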
Procedure, shortened: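 Fluorescence polarization competition: CIB1-GST (1 uM final) preincubated with compound 15 min at room temperature, then FITC-labeled alphaIIb peptide (100 nM final) added for another 15 min. Polarization read at Ex 480/Em 540.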

[12] = Primary qHTS for small molecule stabilizers of the endoplasmic reticulum resident proteome: Secreted ER Calcium Modulated Protein (SERCaMP) assay (AID 1508630); note: potency is the fitted concentration of half-maximal effect
Procedure, shortened: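 The SH-SY5Y reporter protocol was run at 3 concentrations up to 38.3 uM (primary) or 11 concentrations (follow-up): 16 h compound, 100 nM thapsigargin for 4 h, then extracellular luciferase luminescence.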

[13] = target: Cytochrome P450 2D6 (Homo sapiens) (UniProt P10635); experiment: Cytochrome P450 family 2 subfamily D member 6 (CYP2D6) small molecule antagonists: luciferase biochemical (cell-free) qHTS assay (AID 1645840; active = well fitted curve in the direction sought with a large enough effect in the repeat runs; an effect the other way counts as inactive or inconclusive; note: nearly all actives have a fitted effect of over 55% in size; note: potency is the fitted concentration of half-maximal effect)
Procedure, shortened: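 P450-Glo CYP2D6 system: proluciferin substrate converted by enzyme to luciferin, read by luminescence proportional to activity. Enzyme-substrate mix with compound 10 min at room temperature, then NADPH regeneration 1 h before detection reagent.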

[14] = qHTS to identify inhibitors of the type 1 interferon - major histocompatibility complex class I in skeletal muscle: primary screen against the NCATS Mechanism Interrogation Plate v5.0 (MIPE) Libary (AID 1347411); note: nearly all actives have a fitted effect of over 65% in size; note: potency is the fitted concentration of half-maximal effect;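 for activity change, negative = inhibition: plate controls were vehicle for no effect and reference inhibitor for full effect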
Procedure, shortened: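 Seed engineered human myoblasts (HLA-B HiBit) in medium without dexamethasone containing 4 ng/ml IFN-beta; after 1 hr add compound titrations (top 46 uM final). Incubate 24 hrs at 37 C, lyse 10 min with HiBiT reagent, read luminescence.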

[15] = HepG2 cells viability qHTS for Zika virus inhibitors (AID 1347168); note: % is set by controls: 0 for no effect and ±100 for the full control effect
Procedure, shortened: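 To flag cytotoxic protease inhibitors, viability is measured by ATP-dependent luminescence (CellTiter Glo) after cells attached overnight receive compound for 24 to 48 hours in DMEM with 4% FBS.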

[16] = Tertiary RLuc qRT-PCR qHTS assay for Zika virus inhibitors (AID 1347169); note: potency is the fitted concentration of half-maximal effect; nearly all actives have a fitted effect of over 55% in size
Procedure, shortened: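 Inhibition of ZIKV-RLuc replication in Vero cells, read as Renilla luminescence 1-1.5 hrs after live-cell substrate addition, following 48-72 hrs infection at MOI 1-2 in presence of compound.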

[17] = target: Calcium and integrin-binding protein 1 (Homo sapiens) (UniProt Q99828); experiment: Confirmatory qHTS for Identification of Calcium Integrin Binding Protein 1 (CIB1) Competitor (AID 1508617); note: % is set by controls: 0 for no effect and ±100 for the full control effect; nearly all actives have a fitted effect of over 65% in size
Procedure, shortened: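 Binding competition between test compounds and fluorescent alphaIIb peptide for 1 uM CIB1-GST is monitored by FP at 480/540 nm. Final compound range is up to 114 uM; unlabeled peptide serves as reference competitor.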

[18] = Counterscreen qHTS for small molecule stabilizers of the endoplasmic reticulum resident proteome: GLuc-NoTag assay (AID 1508627);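 note: series mostly up to about 76 µM; 0% = thapsigargin alone and -100% = DMSO vehicle control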
Procedure, shortened: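 Secreted GLuc lacking the SERCaMP modification is measured in SH-SY5Y cells exposed to compound for 19 h and then to thapsigargin (100 nM, 4 h) to deplete ER calcium; hits retested at 11 concentrations, up to 76.6 uM.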

[19] = Cell Viability qHTS for small molecule stabilizers of the endoplasmic reticulum resident proteome (AID 1508629); conditions: cell viability counter-screen, 100 nM thapsigargin for final 4 h

Sequence of Protein phosphatase 1D (Homo sapiens) (O15297 whole entry, looked up): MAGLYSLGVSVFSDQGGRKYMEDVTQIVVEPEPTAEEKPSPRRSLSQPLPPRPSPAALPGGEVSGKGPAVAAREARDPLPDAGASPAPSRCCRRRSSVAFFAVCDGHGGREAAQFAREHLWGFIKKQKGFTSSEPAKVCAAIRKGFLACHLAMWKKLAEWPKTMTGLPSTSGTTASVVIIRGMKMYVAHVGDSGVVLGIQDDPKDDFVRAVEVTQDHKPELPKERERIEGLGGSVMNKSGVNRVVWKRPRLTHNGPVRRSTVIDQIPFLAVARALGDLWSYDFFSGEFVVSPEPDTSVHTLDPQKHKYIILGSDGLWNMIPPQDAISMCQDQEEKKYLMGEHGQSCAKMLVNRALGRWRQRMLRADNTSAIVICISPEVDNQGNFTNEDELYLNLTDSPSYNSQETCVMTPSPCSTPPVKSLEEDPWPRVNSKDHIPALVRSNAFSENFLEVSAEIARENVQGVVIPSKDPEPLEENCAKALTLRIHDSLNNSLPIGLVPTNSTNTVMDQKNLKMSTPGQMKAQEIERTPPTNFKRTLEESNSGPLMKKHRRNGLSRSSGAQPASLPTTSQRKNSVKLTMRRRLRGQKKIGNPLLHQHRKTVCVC
Sequence of Single-stranded DNA cytosine deaminase (Homo sapiens) (Q9GZX7 whole entry, looked up): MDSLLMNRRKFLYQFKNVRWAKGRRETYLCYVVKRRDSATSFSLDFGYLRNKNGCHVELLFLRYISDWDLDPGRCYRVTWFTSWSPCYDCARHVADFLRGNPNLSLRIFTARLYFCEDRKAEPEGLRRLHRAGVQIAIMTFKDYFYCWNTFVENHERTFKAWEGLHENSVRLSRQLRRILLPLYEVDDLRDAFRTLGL
Sequence of Calcium and integrin-binding protein 1 (Homo sapiens) (Q99828 whole entry, looked up): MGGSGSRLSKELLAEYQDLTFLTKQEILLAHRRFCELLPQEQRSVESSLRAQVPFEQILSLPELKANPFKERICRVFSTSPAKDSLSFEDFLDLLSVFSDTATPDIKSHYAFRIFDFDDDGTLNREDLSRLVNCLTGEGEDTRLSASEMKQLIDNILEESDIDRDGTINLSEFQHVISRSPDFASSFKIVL
Sequence of Cytochrome P450 2D6 (Homo sapiens) (P10635 whole entry, looked up): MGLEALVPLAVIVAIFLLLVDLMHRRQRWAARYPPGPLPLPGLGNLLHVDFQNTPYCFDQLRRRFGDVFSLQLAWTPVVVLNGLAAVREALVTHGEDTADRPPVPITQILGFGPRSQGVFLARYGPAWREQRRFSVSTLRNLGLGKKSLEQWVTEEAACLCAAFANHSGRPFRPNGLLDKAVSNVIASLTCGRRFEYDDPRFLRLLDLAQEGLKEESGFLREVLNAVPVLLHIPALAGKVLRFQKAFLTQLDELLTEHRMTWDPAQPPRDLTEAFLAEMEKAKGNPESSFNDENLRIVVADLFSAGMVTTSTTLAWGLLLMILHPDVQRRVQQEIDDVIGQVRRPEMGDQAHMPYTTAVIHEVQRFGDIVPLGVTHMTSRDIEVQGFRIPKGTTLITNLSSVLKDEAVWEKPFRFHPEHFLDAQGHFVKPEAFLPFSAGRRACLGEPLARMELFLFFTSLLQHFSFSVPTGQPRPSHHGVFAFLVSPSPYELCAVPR

CC(C)(C(=O)O)c1ccc(C(O)CCCN2CCC(C(O)(c3ccccc3)c3ccccc3)CC2)cc1 (stereo unspecified)
inactive: Potency [1] | Potency [2] | outcome [3] | outcome [4] | outcome [5] | outcome [6] | Potency [7]

CN(C)CCCN1c2ccccc2Sc2ccc(Cl)cc21
inactive: Potency [2] | outcome [3] | outcome [4] | outcome [5] | Potency [8] | Potency [9] | outcome [6] | outcome [10] | outcome [11] | Potency [12]

C#CCN(C)Cc1ccccc1
inactive: Potency [2] | outcome [3] | outcome [4] | outcome [5] | Potency [8] | Potency [9] | outcome [6] | outcome [10] | outcome [11] | Potency [7] | Potency [13]

C[C@](N)(Cc1ccc(O)cc1)C(=O)O
inactive: activity change, negative = inhibition [2] -0.196% [at 3.83 µM] | outcome [3] | activity change, negative = inhibition [4] 3.41% [at 6.17 µM] | activity change, negative = inhibition [5] -0.695% [at 4.81 µM] | Potency [8] | Potency [9] | outcome [6] | outcome [10] | activity change, negative = inhibition [11] 5.16% [at 12.4 µM] | Potency [12] | % pathology change, negative = correction [7] 14.7% [at 4.63 µM] | activity change, negative = inhibition [13] 8.94% [at 4.83 µM]

CC[C@H]1CN2CCc3cc(OC)c(OC)cc3[C@@H]2C[C@@H]1C[C@H]1NCCc2cc(OC)c(OC)cc21
inactive: outcome [3] | outcome [4] | Potency [8] | Potency [9] | outcome [10] | outcome [11] | Potency [13]
active: Potency [2] 0.264 µM | Potency [14] 0.658 µM

Cc1cc(C(C#N)c2ccc(Cl)cc2)c(Cl)cc1NC(=O)c1cc(I)cc(I)c1O (stereo unspecified)
inactive: outcome [15] | Potency [2] | outcome [6] | Potency [17]
active: Potency [16] 6.58 µM and 16.5 µM | Potency [13] 11 µM

CN(C)CCOC(C)(c1ccccc1)c1ccccn1 (stereo unspecified)
inactive: Potency [2] | outcome [3] | outcome [4] | outcome [5] | Potency [8] | Potency [9] | outcome [6] | outcome [10] | outcome [11] | Potency [12] | Potency [7]

CC(=O)OCC(=O)[C@@]1(O)CC[C@H]2[C@@H]3CCC4=CC(=O)CC[C@]4(C)[C@H]3C(=O)C[C@@]21C
inactive: Potency [2] | outcome [3] | Potency [14] | outcome [5] | Potency [8] | Potency [9] | outcome [6] | outcome [10] | outcome [11] | Potency [7]
active: Potency [13] 3.89 µM

O=C1N=C(O)CN1/N=C/c1ccc(-c2ccc([N+](=O)[O-])cc2)o1
inactive: Potency [2] | outcome [3] | outcome [4] | outcome [5] | Potency [8] | Potency [9] | outcome [6] | outcome [10] | outcome [11] | Potency [18] | max response [19] 30.6% | Potency [7] | Potency [13]
active: Potency [12] 14.1 µM

CC(CN(C)C)CN1c2ccccc2CCc2ccccc21 (stereo unspecified)
active: Potency [13] 2.88 µM
inactive: Potency [1] | Potency [2] | outcome [3] | outcome [4] | Potency [8] | Potency [9] | outcome [6] | outcome [10] | outcome [11]
